In the library only some 0.41% were active in any assay of this set; here they are far more common.
GAA glycogen mod: GAA glycogen-cleavage inhibition or activation. P10253. recombinant GAA, glycogen substrate, Amplex Red glucose oxidase fluorescence. Potency, µM (titrated, usually from 76.4 µM), most hits filed as inhibitors. hit rate 0.38% among 300,000;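 note: the screen sought inhibitors and activators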
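Recombinant enzyme (4 nM final) with compounds titrated up to 77 uM and bovine liver glycogen (30 ug) in citrate pH 5.0, 0.01% Tween-20, 37 C 40 min. Released glucose detected by Amplex Red/glucose oxidase (Ex 573/Em 610); AC50 from Hill fits.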
GLA inh pH 4.5: inhibitors of human alpha-galactosidase A at pH 4.5; P06280; activity change, negative = inhibition, % at 105 µM; 230,000 tested, under 10 active; purified enzyme, 4-MU-alpha-Gal fluorescence, pH 4.5; AID 1467
GAA spleen mod: inhibits or activates alpha-glucosidase in human spleen homogenate | Potency, µM (series often up to 79.9 µM), usual class: inhibitors | human spleen homogenate, 4-MU-alpha-glucoside fluorescence | P10253 | hit rate 0.006% among 240,000 | AID 2112
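Enzyme source: human spleen homogenate, 1 ug/well. Buffer 50 mM citric acid/K phosphate pH 5.0, 0.01% Tween-20. 4-MU-alpha-glucoside 1 mM; 37 C x 40 min; NaOH/glycine stop; fluorescence.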
N370S GC mod: N370S glucocerebrosidase modulation, Gaucher chaperone candidate | P04062 | N370S GC spleen homogenate, 4MU-glucoside fluorescence | Potency, µM (series often up to 59.4 µM), usual class: inhibitors | hit rate 0.092% among 330,000 | AID 2101
GAA inhib: blocks human lysosomal alpha-glucosidase | P10253 | purified human GAA, 4-MU-alpha-glucoside fluorescence | Potency, µM (series often up to 76.9 µM), usual class: inhibitors | hit rate 0.005% among 200,000 | AID 1466
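Fluorescence at Ex 365/Em 440 nm from 4-methylumbelliferone reported enzyme activity after 20 min at room temperature. Reactions used 4 nM enzyme and 400 uM substrate at pH 5.0; curves fitted with the Hill equation.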
GLA spleen mod: inhibitors or activators of human alpha-galactosidase in spleen homogenate. P06280. human spleen homogenate, 4MU-alpha-Gal fluorescence, 40 min. Potency, µM (titrated, usually from 80 µM), most hits filed as inhibitors. hit rate 0.008% among 240,000. AID 2107
Target sequence (P06280 32-429 limits assumed): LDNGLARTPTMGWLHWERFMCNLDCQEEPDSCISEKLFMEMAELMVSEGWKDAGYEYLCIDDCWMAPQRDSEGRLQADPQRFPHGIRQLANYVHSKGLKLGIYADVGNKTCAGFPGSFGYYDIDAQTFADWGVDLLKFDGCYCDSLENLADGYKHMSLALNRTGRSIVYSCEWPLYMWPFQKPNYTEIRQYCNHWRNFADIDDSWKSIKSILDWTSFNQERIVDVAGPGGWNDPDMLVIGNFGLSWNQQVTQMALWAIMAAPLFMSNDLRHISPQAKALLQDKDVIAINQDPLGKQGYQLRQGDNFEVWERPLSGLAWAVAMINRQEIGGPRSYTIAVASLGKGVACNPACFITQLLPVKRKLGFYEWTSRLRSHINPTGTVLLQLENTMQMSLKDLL
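Human spleen homogenate (1 ug) as enzyme source, 4-methylumbelliferyl-alpha-D-galactopyranoside 1 mM final, citrate/phosphate pH 5.0 with 0.01% Tween-20. Compounds 40 min at 37C, NaOH/glycine stop; fluorescence Ex 365/Em 440, Hill-fit AC50.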
Of the large screens only hits and unclear results are named; the others gave an inactive call; ! = repeats disagree. Calls come from the whole dose curve; as a rule, active = well fitted curve in the direction sought with a large enough effect; inconclusive = small, poorly fitted or top-dose-only effect, or another doubt; inactive = no such curve, though single readings can be large; an effect the other way counts as inactive or inconclusive.

CCOc1ccc(N(CC(=O)NCCc2ccc(Cl)cc2)S(=O)(=O)c2c(C)[nH]c(=O)[nH]c2=O)cc1	N370S GC mod 10µM
CC(=O)c1cccc(NC(=O)c2ccc3c(c2)CCN3S(=O)(=O)c2ccccc2)c1	none (no result: GLA inh pH 4.5, GAA spleen mod, GAA inhib, GLA spleen mod)
c1ccc(N2CCN(c3ncccn3)CC2)cc1	none
C=CCNC(=S)Nc1ccc(C(N)=O)cc1	none
CC(/C=C/C(=O)NO)=C\[C@@H](C)C(=O)c1ccc(N(C)C)cc1	N370S GC mod 17.8µM! (no result: GAA glycogen mod, GAA inhib)
Nc1cc(Cl)c(N)cc1Cl	GAA glycogen mod 28.2µM
CN1C2CCC1CC(OC(=O)C(O)c1ccccc1)C2 (stereo not drawn)	none (no result: GAA glycogen mod, GAA inhib)
COc1ccc(CNC(=O)CN(c2ccc(C)cc2)S(=O)(=O)c2c(C)n[nH]c2C)cc1	none (no result: GLA inh pH 4.5, GAA spleen mod, N370S GC mod, GAA inhib, GLA spleen mod)
Oc1ccc(NC(=S)N=Nc2c(O)[nH]c3ccccc23)cc1	GAA glycogen mod 40µM
Nc1cc(Cl)c(N)c(Cl)c1	none (no result: GAA glycogen mod, GLA inh pH 4.5, GAA inhib)
COc1ccc2c(c1)C(=O)[C@H](OC(=O)Nc1cc(OC)c(OC)c(OC)c1)[C@@H](c1ccc(OC)c(Br)c1)O2	none (no result: GAA glycogen mod, GAA inhib)
CCOC(=O)c1c(NC(=O)CSc2nc(-c3ccc(OC)cc3)cc(C(F)(F)F)n2)sc(C)c1C	none (no result: GLA inh pH 4.5, GAA spleen mod, N370S GC mod, GAA inhib, GLA spleen mod)
CCOc1ccc(S(=O)(=O)N(CC(=O)NCCc2ccc(OC)cc2)c2ccccc2)cc1	none (no result: GLA inh pH 4.5, GAA spleen mod, N370S GC mod, GAA inhib, GLA spleen mod)
CCc1cc2c(Nc3ccccc3O)nc(C)nc2s1	none (no result: GLA inh pH 4.5, GAA spleen mod, GAA inhib, GLA spleen mod)
O=c1oc2ccccc2nc1/C=C(\O)c1ccc(Br)cc1	GAA glycogen mod inconclusive (no result: GAA inhib)
COc1ccc(OC)c(N=C2C(=O)Nc3ccccc32)c1	GAA glycogen mod 31.4µM, GAA inhib inconclusive
O=C(O)c1cc(N=Nc2ccc(-c3ccc(N=Nc4ccc(O)c(C(=O)O)c4)cc3)cc2)ccc1O	none (no result: GAA glycogen mod, GLA inh pH 4.5, GAA inhib)
COc1ccc(CN2CCC3C=CCC(C(=O)O)C3C2=O)cc1OC (stereo not drawn)	none (no result: GAA glycogen mod, GLA inh pH 4.5, GAA inhib)
CNc1ncnc2ccc(-c3cccc(OC)c3)cc12	N370S GC mod 8.91µM (no result: GAA glycogen mod, GLA inh pH 4.5, GAA inhib)
Cc1ccc(NC(=O)C(NS(=O)(=O)c2ccc3c(c2)CCC(=O)N3)c2ccccc2)cc1C (stereo not drawn)	none (no result: GLA inh pH 4.5, GAA spleen mod, N370S GC mod, GAA inhib, GLA spleen mod)
COc1ccc(-c2cc(=O)c(C(=O)c3ccc(C)cc3)n[nH]2)cc1	GAA spleen mod inconclusive, GLA spleen mod 39.8µM
O=C(Nc1cc(C(F)(F)F)cc(C(F)(F)F)c1)c1cc(Cl)ccc1O	none (no result: GAA glycogen mod, GLA inh pH 4.5, GAA inhib)
Cc1ccc(Nc2cc(C)nc(NCc3ccccc3)n2)cc1	none
CCc1cc2c(Nc3ccc(O)cc3)nc(C)nc2s1	N370S GC mod 20µM (no result: GAA glycogen mod, GLA inh pH 4.5, GAA spleen mod, GAA inhib, GLA spleen mod)
Cc1cc(NC2CCCCC2)nc(NCc2ccccc2)n1	N370S GC mod 18µM
CCn1c(C)c(/C=N/Nc2nc3ccccc3s2)c2ccccc21	GAA glycogen mod 25.1µM
Oc1ccccc1N1CCN(c2ncccn2)CC1	GAA glycogen mod 7.88µM
c1cc(CNc2ccc3c(c2)OCO3)ccn1	GAA glycogen mod 32µM
Cc1ccc(NC(=O)CSc2ccc(-c3cccs3)nn2)cc1Cl	none (no result: GLA inh pH 4.5, GAA spleen mod, N370S GC mod, GAA inhib, GLA spleen mod)
Oc1ccccc1N=Cc1c(O)ccc2oc3c(c12)CCCC3	GAA glycogen mod 5.62µM (no result: GAA inhib)
Cc1ccc2oc(=O)c(/C=C(\O)c3cccs3)nc2c1	GAA glycogen mod 12.6µM (no result: GAA inhib)
CCS(=O)(=O)CCSc1nc2ccccc2o1	none
Cc1ccc2oc(=O)c(/C=C(\O)c3ccccc3)nc2c1	GAA glycogen mod inconclusive
CN1CCN(C(=O)Nc2cccc(Cl)c2)c2cccnc21	GAA glycogen mod 4.47µM (no result: GLA inh pH 4.5, GAA spleen mod, N370S GC mod, GAA inhib, GLA spleen mod)
CCCc1cc(=O)[nH]c(Nc2ccc(O)cc2)n1	GAA glycogen mod 28µM
O=c1oc2ccc(Cl)cc2nc1/C=C(\O)c1cccs1	GAA glycogen mod 6.31µM (no result: GAA inhib)
O=C(Nc1ccc2nn(-c3ccccc3)nc2c1)c1ccc(-c2cccc(Cl)c2)o1	none (no result: GLA inh pH 4.5, GAA spleen mod, N370S GC mod, GAA inhib, GLA spleen mod)
O=c1c(-c2ccc(O)cc2)coc2cc(O[C@@H]3O[C@H](CO)[C@H](O)[C@H](O)[C@H]3O)ccc12	none (no result: GAA glycogen mod, GLA inh pH 4.5, GAA inhib)
O=C1NN(c2ccc(F)c(Cl)c2)C(=O)/C1=C\c1cccc(OC(=O)c2cccs2)c1	GAA glycogen mod inconclusive
O=C1c2c(O)ccc([N+](=O)[O-])c2C(=O)c2c([N+](=O)[O-])ccc(O)c21	none (no result: GAA glycogen mod, GLA inh pH 4.5, GAA inhib)
CS(=O)(=O)Cc1nc2ccccc2oc1=O	GAA glycogen mod 5.58µM
CC(C)=C1C(=O)NN(c2ccc(F)c(Cl)c2)C1=O	GAA glycogen mod 24.9µM
C=CCNC(=S)Nc1ccc(N(C)C)cc1	GAA glycogen mod 3.14µM

Assay outcomes as filed in PubChem BioAssay.
